# D1 PAM = potentiators of human D1 dopamine receptor; P21728; HEK293 TREx D1 cells, calcium flux, dopamine EC20 potentiation; potentiation, % at 10 µM; hit rate 0.036% among 360,000; AID 504651; in the data active means potentiation above about 30%; further: 0% is about no effect
# DRD3 antagonist = D3 dopamine receptor (human) antagonism; P35462; D3R cells, DiscoveRx beta-arrestin luminescence, antagonist mode; active compounds read low; max response, negative = inhibition, %; hit rate 2.5% among 360,000; in the data active means max response below about -50%; inconclusive means no clear call, values can overlap the other calls; further: on the % scale 0 is the no-effect control and ±100 the full control effect
# Target sequence (P35462 whole entry, looked up): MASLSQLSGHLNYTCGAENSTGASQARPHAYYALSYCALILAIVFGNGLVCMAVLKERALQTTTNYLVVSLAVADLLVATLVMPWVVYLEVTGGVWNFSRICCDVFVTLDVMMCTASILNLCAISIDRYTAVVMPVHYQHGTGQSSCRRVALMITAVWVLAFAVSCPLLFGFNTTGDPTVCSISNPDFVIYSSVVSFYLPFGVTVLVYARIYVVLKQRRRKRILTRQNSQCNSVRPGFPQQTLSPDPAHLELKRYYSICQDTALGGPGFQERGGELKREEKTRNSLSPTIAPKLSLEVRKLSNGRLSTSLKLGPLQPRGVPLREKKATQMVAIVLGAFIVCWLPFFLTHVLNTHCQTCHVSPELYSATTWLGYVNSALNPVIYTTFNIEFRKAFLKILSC
#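 Cells expressing the human receptor were seeded at 1500 cells/well, incubated overnight at 37 degrees C in 5% CO2, then exposed to library compounds with dopamine controls for 90 minutes at 37 degrees C before luminescent detection.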
# D1 antagonist = antagonists of human D1 dopamine receptor; P21728; hit rate 3.2% among 360,000; AID 504652; activity change, negative = inhibition, % at 10 µM; HEK293 TREx D1 cells, calcium flux, dopamine EC80; active compounds read low; in the data active means activity change below about -30%; further: on the % scale 0 is the no-effect control and ±100 the full control effect
#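 Tetracycline-induced HEK293 T-REx cells with force-coupled D1 receptor were loaded with a no-wash calcium dye. Compound was added after a 10 s baseline and read kinetically for 180 s; EC80 dopamine was then added and calcium flux followed another 180 s.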
# D3 ag = agonists of human D3 dopamine receptor. hit rate 0.58% among 410,000. D3R DiscoveRx beta-arrestin cells, luminescence, 90 min. P35462. max activation, %; in the data active means max activation above about 30%; further: 0% is about no effect
#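 Cells at 1500/well, incubated overnight, then treated with pinned compounds (dopamine as control) for 90 min at 37 degrees C. DiscoveRx reagent added for 30 - 60 minutes at room temperature; luminescence read.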
# D1 agonist = agonists of human D1 dopamine receptor. P21728. HEK293 T-REx D1 cells, calcium flux, agonist mode. activation, % at 2 µM. hit rate 1% among 360,000; in the data active means activation above about 30%; further: 0% is about no effect
#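 Inducible HEK293 T-REx D1 cells, force-coupled to calcium signalling, were plated at 4000 cells/well with tetracycline and held overnight at 30 C. After no-wash calcium dye loading, compound-evoked calcium rise over 180 s flagged agonists.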
# Numbers without * were called inactive; ? = inconclusive; · = no result given. The list is not random: actives were taken first. Their share in the collection is about 6%.
SMILES,D1 PAM,DRD3 antagonist,D1 antagonist,D3 ag,D1 agonist
Oc1cc(O)c(CN2CCOCC2)cc1CN1CCOCC1,·,17,·,-4,·
COc1ccc(CCNC(=O)CCCCn2c(=O)c3ccccc3n(CC(=O)Nc3ccc(C)cc3C)c2=O)cc1OC,-1,·,-8,-8,2
COC(=O)c1cc(OC)c(OC)cc1NC(=S)Nc1cc(Cl)ccc1OC,1,-8,17,-1,3
CC(=O)c1ccc(-n2c(C)c(C(C)=O)c3cc(O)ccc32)cc1,4,-8,-22,3,4
CCc1ccc(NC(=O)CSc2nc3ncccc3[nH]2)cc1,0,·,-18,-15,0
CCOC(=O)Cc1csc(NS(=O)(=O)c2ccc3c4c(cccc24)C(=O)N3CC)n1,1,-66*,-2,0,1
CCN(CC)C(=O)c1[nH]cnc1C(=O)N[C@@H](C)C(=O)OCc1ccccc1,-3,-29,7,-8,-5
CC(=O)c1cccc(NC(=O)NNC(=O)CCC(=O)Nc2ccc(C)c(C)c2)c1,-3,-14,-16,-7,9
CCc1ccc2oc(C(=O)N3CCN(c4ccc(OC)cc4)CC3)cc(=O)c2c1,-6,6,-41*,4,6
O=C(Nc1nc2ccccc2n1CCN1CCCCC1)C1CCCCC1,-4,-62*,9,-15,2
COCCNC(=O)CSc1nnc2[nH]c(=O)cc(C)n12,1,·,·,-5,0
COc1cc(NS(=O)(=O)c2cccc3nsnc23)cc(OC)c1,-4,-64*,-5,3,3
CC1(C(=O)NCCOc2ccccc2Cl)CC1(Cl)Cl (centres undefined),-5,-7,-65*,-3,1
O=C(NCc1ccco1)c1ccc2c(=O)n(CCC3=CCCCC3)c(=O)[nH]c2c1,-10,37,1,-2,4
Cc1ccc(Cn2c(C)c(CNCCCc3ccccc3)c(C(=O)O)c2C)cc1,0,·,34,8,3
CN(C)CCNc1nc2sc3c(c2c(=O)n1CCc1ccccc1)CCCCC3,0,-1,-35*,-10,106*
Cc1cc2c(s1)c1cnn(Cc3c(F)ccc(F)c3Cl)c(=O)c1n2C,5,·,5,·,7
O=C(NCCCN1CCOCC1)c1cc(-c2ccc(Cl)c(Cl)c2)on1,-1,-6,-33*,2,24
CCOC(=O)c1cccc(NC(=O)c2cc3c(=O)n(C)c4ccccc4c3n2C)c1,2,·,1,7,0
O=C(Nc1ccccc1C(=O)N1CCN(Cc2ccccc2)CC1)c1ccc(F)cc1,0,-15,12,-10,1
Brc1ccc(-c2ccc(CNCc3ccccn3)o2)cc1,-4,-74*,3,-20,3
COc1ccccc1N(C(C)=O)C1=C(Cl)C(=O)c2ccccc2C1=O,·,-137*,·,-14,·
CSc1nc(NCCOC(C)=O)c(C#N)c(-c2ccc(C(C)(C)C)cc2)n1,6,·,24,-5,6
O=C(O)CCCC(=O)N1CCN(c2ncccn2)CC1,-10,1,-36*,0,2
CC(=O)Nc1ccc(Nc2cc(C(C)C)nc3c(-c4ccccc4)c(C)nn23)cc1,-1,22,-8,1,9
SMILES,D1 PAM,DRD3 antagonist,D1 antagonist,D3 ag,D1 agonist
CCOC(=O)c1c(C)[nH]c(C(=O)C(C)Cl)c1C (centres undefined),-13,-8,-32*,-4,1
O=c1cc(-c2ccccc2Cl)oc2c(NS(=O)(=O)c3cc(Cl)cc(Cl)c3O)ccc(O)c12,-9,26,-52*,36*,82*
O=C(CCCOc1ccccc1)NCCc1ccccc1,-2,2,-2,2,2
Cc1cc(C)cc(C(=O)OCC(=O)N2CCCCCC2)c1,-11,-2,-30*,1,0
O=S(=O)(NCC(c1ccco1)N1CCCCC1)c1ccccc1C(F)(F)F (centres undefined),-1,-19,-42*,4,2
COCC(C)NC(=O)CCc1nnc(C2(c3ccc(Cl)cc3)CCC2)o1 (centres undefined),-6,-9,-51*,-10,0

# Screening data: PubChem BioAssay, National Center for Advancing Translational Sciences (NCATS)
